# Laboratory results from PubChem BioAssay AID1063 (University of Pittsburgh Molecular Library Screening Center, 2008).
# In all, about 200,000 compounds went through this assay and about 18,000 (9%) were called active. The sample holds actives, similar compounds and a random draw of the others, so the mix is not that of the screen. Unmarked numbers belong to inactive results. Cut-off read from the data, not from the text of the source: active = inhibition above about 50%; inactive = the rest.
# Assay: Leishmania major promastigote growth inhibition, primary screen (AID 1063);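 note: promastigotes grown with compound for 44 hours at 28 °C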
# Conditions: Leishmania major promastigotes, resazurin fluorescence viability; at 10 µM; active compounds read high
row,Structure (SMILES),inhibition
1,Cc1cccc(N(C(=O)Cc2cccs2)C(C(=O)NC2CCCC2)c2ccsc2)c1 (stereo unspecified),3.72%
2,CC(C)(C)c1ccc(C(=O)CSc2ncn[nH]2)cc1,-1.37%
3,COc1ccc(C(=O)Nc2ccc(NC(=O)C(C)C)nc2)cc1,25.1%
4,Cc1[nH]n(-c2cccc(Cl)c2)c(=O)c1-c1ccc(Cl)cc1,53.3% (active)
5,Cc1c(-c2cccc(Cl)c2)nc2ccccc2c1C(=O)OCC(=O)N(C)C1CCS(=O)(=O)C1 (stereo unspecified),30.9%
6,CC(Oc1ccc(Br)cc1Br)C(=O)NC1CCCC1 (stereo unspecified),-1.48%
7,COc1ccc(C)cc1NC(=O)NCc1ccccn1,-9.22%
8,CCCC(c1nnnn1C(C)(C)C)N1CCN(Cc2ccccc2)CC1 (stereo unspecified),-6.34%
9,Cc1ccccc1NC(=O)CNc1ccccc1N1CCCCC1,21.9%
10,CCOC(=O)CCNC(=O)N1CCCC(C(=O)c2ccccc2SC)C1 (stereo unspecified),-1.7%
11,CCCOc1ccc(C2C(C(=O)c3ccc(C)o3)=C(O)C(=O)N2CCCn2ccnc2)cc1 (stereo unspecified),-8.78%
12,Cc1cnc(C(=O)OCC(=O)NCCCc2ccccc2)cn1,-4.28%
13,O=C(NCc1nnc(SCC(=O)N2CCC(Cc3ccccc3)CC2)o1)c1ccco1,25%
14,O=C(Nc1ccc2c(c1)OCCO2)C(c1ccc(F)cc1)N1CCCCC1 (stereo unspecified),58.5% (active)
15,COc1ccc(C(CCNCc2ccccc2F)c2ccc(F)cc2)cc1 (stereo unspecified),78.9% (active)
16,Cc1nnc(CN(C)Cc2cn[nH]c2-c2ccc(-c3ccccc3)cc2)o1,26.1%
17,N/C(=N\OC(=O)COc1ccc([N+](=O)[O-])cc1)c1ccc(Br)cc1,-2.89%
18,Cc1ccc(C2=Nc3c(ccc4ccccc34)C(c3ccncc3)=NN2)cc1,60% (active)
19,C/C(N)=C(/C#N)C(=O)COC(=O)c1cc(-c2ccccc2)nc2ccc(Br)cc12,-4.87%
20,COc1cc(Cl)c(S(=O)(=O)n2cnc(C)c2)cc1Cl,2.35%
21,CC(=O)NC(Cc1ccc(F)cc1)C(=O)O (stereo unspecified),83.9% (active)

row,Structure (SMILES),inhibition
1,CC(=O)NCC(=O)N(Cc1ccco1)C1(C(=O)NC2CCCC2)CCCCC1,1.81%
2,CN(C)CCCNC(=O)/C=C/c1ccc(OCc2c(F)cccc2Cl)cc1,89.1% (active)
3,Cc1ccc(/C=N\n2c(-c3ccccc3)n[nH]c2=S)s1,0.81%
4,CN(C)c1nc(N)nc(Cn2nnc(-c3ccc(C(F)(F)F)cc3)n2)n1,-9.02%
5,C/C(=C\C(=O)c1cccnc1)Nc1ccc(C)c(C)c1,20.1%
6,CCc1cccc(OC2OC(CO)C(O)C(O)C2NC(C)=O)c1 (stereo unspecified),-8.46%
7,Cc1cccc(CCNS(=O)(=O)c2ccc(S(=O)(=O)NC3CCCC3)cc2)c1,68.6% (active)
8,Nc1ncnc(Nc2cccc(Cl)c2Cl)n1,-0.16%
9,Cc1ccc(NC(=O)C(=O)NCC2CCN(C(=O)c3cccc([N+](=O)[O-])c3)CC2)cc1,23%
10,COC(=O)C(C)N=Cc1ccccc1 (stereo unspecified),-2.89%
11,Cc1cccc(CC(=O)N2CCN=C2SCc2ccc([N+](=O)[O-])cc2)c1,88.4% (active)
12,O=C(COc1ccc2ccccc2c1)N1CCN(C(=O)c2cccs2)CC1,-4.2%
13,Cc1ccccc1CN1C[C@@H]2C[C@@H](c3cn(C)nc3-c3ccccc3)N3CCC[C@@]23C1=O,9.77%
14,COc1ccc(CNCCCO)cc1OC,-3.13%
15,CCc1ccccc1NC(=O)CSc1nnc(-c2ccncc2)o1,-6.71%
16,O=C(c1ccncc1)c1ccc([N+](=O)[O-])cc1,5.83%
17,Cc1ccccc1CC1(CO)CCCN(C(=O)c2cc(-c3ccccc3)no2)C1 (stereo unspecified),-3.77%
18,Cc1ccc(-c2csc(NNC(=O)c3ccccc3)n2)cc1,16.8%
19,CC(CC(=O)N1CCN(c2ccccc2)CC1)c1ccccc1 (stereo unspecified),-5.82%
20,CCOC(=O)CN/C=C(\C#N)c1ccc(F)cc1,-7.97%
21,COc1ccc(/C=N/NC(=O)c2ccc(Cl)cc2)cc1COC(C)=O,-8.12%

row,Structure (SMILES),inhibition
1,CCc1nnc(NC(=O)CSc2nc3ccccc3c(=O)n2CCCOC)s1,11.7%
2,CCN(CC)CCNS(=O)(=O)c1ccc(/C=C/C(=O)O)cc1,-2.33%
3,O=C1CCC(=O)N1c1ccc(NCCc2ccccc2F)c([N+](=O)[O-])c1,-3.12%
4,COC(=O)Nc1c(C)n(C)n(-c2ccccc2)c1=O,-8.78%
5,O=C(O)CCC(=O)Nc1nc2ccc([N+](=O)[O-])cc2s1,-7.18%
6,CCSc1sc(CC)cc1C=O,5.02%
7,C=CCN(C(=O)c1cc(C)cc(C)c1)C1(C(=O)Nc2ccccc2)CCN(C(C)C)CC1,6.23%
8,CC1=C/C(=N\OS(=O)(=O)c2ccccc2)C=CC1=O,100% (active)
9,COc1ccc(NC(=S)NC2CCS(=O)(=O)C2)cc1 (stereo unspecified),6.02%
10,Nc1nc(-c2sc3nc4c(cc3c2N)CCCC4)nc(N2CCOCC2)n1,47%
11,COc1ccccc1NC(=S)N1CCC(NC(=O)C23CC4CC(CC(C4)C2)C3)CC1,94.4% (active)
12,Cc1ccc(C2CCN(C(=S)Nc3cccc(Cl)c3)C2)cc1 (stereo unspecified),0.88%
13,CN1CCN(c2ccc(S(=O)(=O)N3CCCCC3)cc2NC(=O)Cc2ccccc2F)CC1,67.6% (active)
14,CCC(CC)C(=O)Nc1ccc(S(=O)(=O)Nc2nccs2)cc1,6.97%
15,O=C(Nc1cccc(CCc2ccccn2)c1)c1ccc(Cl)cc1,2.49%
16,COCCNC(=S)Nc1cc(S(=O)(=O)N2CCOCC2)ccc1N1CCCCC1,-2.67%
17,COc1ccccc1-n1cnc2cc(NS(=O)(=O)c3ccccc3)ccc21,98.3% (active)
18,CCCCOC(=O)c1ccc(N2C(=O)CC(N3CCN(C/C=C/c4ccccc4)CC3)C2=O)cc1 (stereo unspecified),-5.72%
19,CS(=O)(=O)N(CC(=O)N1CCN(Cc2ccc3c(c2)OCO3)CC1)c1ccc2c(c1)OCO2,-5.11%
